Reference: article PMC4552634, “A New Set of Chemical Starting Points with Plasmodium falciparum Transmission-Blocking Potential for Antimalarial Drug Discovery” (PLoS ONE, 2015)
Out of some 13,000 compounds screened, about 3,200 (25%) showed an effect of 50% or more. This is one part of the list.

system: P. falciparum stage V gametocytes; set-up: BacTiter-Glo ATP luminescence viability of purified stage V gametocytes in 384-well plates, per cent inhibition versus DMSO; details: 48 h, 5 µM; inhibitor

SMILES	% Inhibition [%]
O=C(N[C@H]1CCN(CCc2ccc(O[C@H]3CCNC3)cc2)C1)c1ccc(Cl)c(Cl)c1 [TCMDC-141066]	34.25
O=C(Nc1ccc(-c2ccccc2)cc1)Nc1cccc(Cn2ncc(N3CCNCC3)c(Cl)c2=O)c1 [TCMDC-141920]	-37.77
CCOc1ccc(C2CCN(CCCCNC(=O)c3ccc(NC(=O)c4ccc(Cl)cc4)cc3)CC2)c(CC)c1 [TCMDC-138357]	26.78
CCNc1cc(C(=O)N[C@@H](Cc2ccccc2)[C@H](O)CNC(C)(C)CC(C)(C)C)c(F)c(N2CCCCS2(=O)=O)c1 [TCMDC-135166]	-2.474
OC(CNCc1ccccc1OC(F)F)c1cccc(C(F)(F)F)c1 (stereo not shown) [TCMDC-140395]	21.35
COc1ccc2nccc(NC(=O)C3(O)CCC(NCc4ccc5c(c4)NCCS5)CC3)c2n1 (stereo not shown) [TCMDC-141406]	32.7
c1cc(Nc2nc(-c3ccc(-c4csc(Nc5ccncc5)n4)cc3)cs2)ccn1 [TCMDC-139725]	127.3
O=C(NCCN1CCCCC1)c1cc2cc(-c3ccccc3)ccc2n1S(=O)(=O)c1ccccc1 [TCMDC-139102]	37.88
COc1cccc(C(=O)Nc2ccc(Nc3nc(C)cc(N4CCCCC4)n3)cc2)c1OC [TCMDC-124963]	-19.94
Cc1cc(CN2CCC(Nc3ncc(-c4ccsc4)c4nc(C(F)(F)F)ccc34)CC2)no1 [TCMDC-125306]	66.69
CCOc1cc(C(=O)NC2CCN(Cc3ccccc3)CC2)ccc1-c1nc2cc(Cl)c(Cl)cc2[nH]1 [TCMDC-140080]	-6.754
COc1cccc(CCNCc2ccc(-c3cccc(CNC4CCCC4)c3)cc2)c1 [TCMDC-140493]	66.56
O=C(Cn1c(SCc2cccc(F)c2F)cc(=O)c2ccccc21)N(CCN1CCCCC1)Cc1ccc(-c2ccc(C(F)(F)F)cc2)cc1 [TCMDC-141466]	112.5
CCOc1ccc(-c2nonc2NC(=O)c2cccs2)cc1OCC [TCMDC-125207]	83.06
O=C(/C=C/c1ccc(Cl)c(Cl)c1)NCCCCCN1CCC(NC(=O)Nc2cc(Cl)cc(Cl)c2)CC1 [TCMDC-135727]	-63.17
COc1ccc2ncc(F)c(CCN3CC(O)C(CNCc4ccc(F)cc4)C3)c2n1 (stereo not shown) [TCMDC-136527]	13.85
COc1ccc(C(=O)Nc2ccc3nc(N4CCCCC4)cc(C)c3c2)cc1OC [TCMDC-124422]	4.122
FC(F)(F)c1ccccc1OCc1cc(-c2ccncc2)c(COc2ccccc2C(F)(F)F)cc1C1=CCNCC1 [TCMDC-134498]	112.2
O=C(Nc1ccc2nc3n(c(=O)c2c1)CCCCC3)C(=O)N1CCC(Cc2ccccc2)CC1 [TCMDC-125294]	-23.73
N#Cc1ccc(Sc2nnc(-c3ccccc3Cl)n2CC2CCCCC2)cc1[N+](=O)[O-] [TCMDC-135616]	15.71
CO[C@@H]1C[C@@H](C(=O)Nc2ccccc2)N(c2ccc(C#N)c3ccccc23)C1 [TCMDC-135413]	86.31
Cn1cncc1CCN(Cc1ccc(-c2ccc(C(F)(F)F)cc2)cc1)C(=O)Cn1c(CCc2cccc(F)c2F)cc(=O)c2cccnc21 [TCMDC-141455]	99.09
Cc1nc(N)nc(N)c1OCc1cccc2c1ccc1ccccc12 [TCMDC-131344]	22.54
c1ccc(CNc2nc(NCCN3CCCCC3)nc3ccccc23)cc1 [TCMDC-137554]	18.64

SMILES	% Inhibition [%]
Cc1cc(=O)[nH]c(-n2nc(C)cc2NC(=O)CC(c2ccccc2)c2ccccc2)n1 [TCMDC-124944]	-15.6
Cc1ccc(OC2CCN(CCCCC3(C)C(=O)Nc4ccccc43)CC2)cc1 (stereo not shown) [TCMDC-140795]	-17.97
Nc1ccnc2ccc(NC(=O)CCCCCc3ccccc3)cc12 [TCMDC-139070]	2.045
CC1(C)N=C(N)N=C(N)N1OCCCNC(=O)c1ccc(C(=O)NCCCON2C(N)=NC(N)=NC2(C)C)cc1 [TCMDC-131677]	3.216
CCN(CC)CCCNc1nccc(N(C)c2ccc(NC(=O)Nc3cc(C(F)(F)F)ccc3F)cc2)n1 [TCMDC-141634]	97.67
Cc1cccc2[nH]c(-c3cccc(-c4cccc(NC(=O)Nc5ccc(F)c(F)c5F)c4)c3)nc12 [TCMDC-133227]	-33.06
NC1=NC(c2ccccc2)(c2ccccc2)C(=O)N1Cc1ccc(-c2ccncc2)cc1 [TCMDC-136894]	25.37
O=C(/C=C/c1ccc(Cl)cc1)Nc1ccc2nc(CN3CCCC3)ccc2c1 [TCMDC-135629]	-22.56
CC(C)(C)c1ccc(NC(=O)c2cccc(CN3CCCN(Cc4cccc(Cl)c4)CC3)c2)cc1 [TCMDC-135982]	-61.3
CC1(C)N=C(N)N=C(N)N1OCCc1ccc2ccccc2c1 [TCMDC-131755]	-0.2663
Cn1cnc(CCNC(=O)c2cccc(-c3cccc(-c4nc5cc(C(F)(F)F)ccc5[nH]4)c3)c2)c1 [TCMDC-132496]	22.81
CN(CCN)Cc1ccc(-c2ccc(-c3nc4ccc(F)cc4[nH]3)s2)cc1 [TCMDC-132819]	40.81
COc1cccc(COCC(O)CN(CCc2ccccn2)C(=O)c2ccccc2F)c1 (stereo not shown) [TCMDC-141311]	5.48
Cc1ccccc1C1CCN(C2CCC(NC(=O)c3ccc(-c4ccccc4F)o3)CC2)CC1 (stereo not shown) [TCMDC-134110]	121.1
O=C(N[C@H](CC1CCCCC1)C(=O)NC1CCCc2ccccc21)c1ccc(O)c(-c2cccc([N+](=O)[O-])c2)c1 (stereo partly drawn) [TCMDC-140799]	21.9
O=C(Cn1cc(C(F)(F)F)cc(Cl)c1=O)N1CCN(S(=O)(=O)c2ccc(Cl)cc2)CC1 [TCMDC-123617]	70.99
Cc1cc(Cl)ccc1NC(=O)Nc1ccc2nccc(N3CCN(C)CC3)c2c1 [TCMDC-139357]	8.372
Cc1ccccc1C1CCN(C2CCC(NC(=O)/C=C/c3ccc4c(c3)OC(F)(F)O4)CC2)CC1 (stereo not shown) [TCMDC-133520]	-82.53
Clc1ccc(-c2cnc3ccc(NCc4ccncc4)nn23)cc1 [TCMDC-136682]	21.16
CC(C)NC(=O)Cn1cc(C2CCN(CC3CCN(C(=O)/C=C/c4ccc(Cl)c(Cl)c4)CC3)CC2)c2ccccc21 [TCMDC-134172]	-9.49
O=C(/C=C/c1ccc(Cl)c(Cl)c1)N1CCC(CN2CCC(c3c[nH]c4cnccc34)CC2)CC1 [TCMDC-140135]	46.53
CC(=O)c1ccc(-c2cccc3c(CC(=O)Nc4ccc5nccc(N6CCN(C)CC6)c5c4)cccc23)cc1 [TCMDC-139271]	-10.77
FC(F)(F)c1cccc(Nc2nc(-n3ccnc3)nc(-n3ccnc3)n2)c1 [TCMDC-123871]	5.028
O=C(CNCC1CCCCC1)Nc1cc(C(F)(F)F)ccc1Cl [TCMDC-124505]	6.087

SMILES	% Inhibition [%]
O=C(NC1CCCCC1)C1CCCN(C(=O)c2ccc(O)c(-c3ccc(Cl)c(Cl)c3)c2)C1 (stereo not shown) [TCMDC-140884]	5.577
COc1cc(Cc2cnc(N)nc2N)ccc1OCc1ccc(-c2csnn2)cc1 [TCMDC-138683]	-3.694
OC(CNCc1ccccc1OCc1ccccc1)c1cccc(Cl)c1 (stereo not drawn) [TCMDC-140563]	-9.137
COC(=O)c1ccc(-c2ccc(-c3cccnc3)cc2C)cc1 [TCMDC-139074]	95.09
Cc1noc(C)c1-c1ccc2c(Nc3ccc(Cl)cc3)c(C(N)=O)cnc2c1.Cl [TCMDC-136010]	9.933
COc1ccc(CCNCCCCCCNCCc2cccc([N+](=O)[O-])c2)cc1OC [TCMDC-131262]	82.84
O=C1OC2(CCN(C(=O)c3ccc(-n4cnnn4)cc3)CC2)CN1Cc1ccc(Cl)c(Cl)c1 [TCMDC-136544]	34.85
CC1Cc2ccccc2N1S(=O)(=O)c1cc(OCC(F)(F)F)ccc1OCC(F)(F)F (stereo not drawn) [TCMDC-124044]	-9.787
CCCOc1ccc(-c2nonc2NC(=O)c2ccccc2OC)cc1OCCC [TCMDC-124766]	53.56
C=CCOC(=O)N1CCC(CNCc2cccc(-c3ccc(-c4nc5cccc(C)c5[nH]4)s3)c2)C1.O=C(O)C(F)(F)F (stereo not drawn) [TCMDC-133043]	63.05
CCc1cc2c3c(N)nc(N)nc3ccc2n1C(C)CC (stereo not shown) [TCMDC-137308]	10.89
CC(C)CCN1CCC(Oc2ccc(NC(=O)c3cccs3)cc2Cl)CC1 [TCMDC-133974]	92.16
O=C1C(c2ccccc2)=C(Nc2ccc([N+](=O)[O-])cc2)c2ccccc21 [TCMDC-125490]	10.18
CN1CCC(N2CCN(C(=O)c3cccc(-c4cccc(-c5nc6ccccc6[nH]5)c4)c3)CC2)CC1 [TCMDC-132312]	7.191
Oc1cc(Nc2ccnc3cc(I)ccc23)c(F)cc1Cl [TCMDC-138386]	-3.325
CC[C@H]1CN2CC[C@H]1C[C@H]2[C@H](O)c1ccnc2ccc(O)cc12 [TCMDC-131425]	22.33
CCCCCCN1CCCN(Cc2ccc(C(=O)Nc3ccc(C)c(F)c3)cc2)CC1 [TCMDC-136411]	22.16
O=C(NCCCCN1CCN(c2cccc3c2OCCO3)CC1)c1ccc(NC(=O)c2cc(Cl)cc(Cl)c2)cc1 [TCMDC-138222]	-31.39
O=C(Nc1ccnc(N2CC3CC2CN3Cc2cccc(O)c2)c1)c1ccc(F)cc1 (stereo not shown) [TCMDC-134956]	-60.26
CCCCCCCn1c(=N)n(CC(O)c2ccc(Cl)c(Cl)c2)c2ccccc21 (stereo not drawn) [TCMDC-124065]	113.9
COc1ccc(Cl)cc1NC(=O)CN(C)C(=O)c1cnn(-c2ccccc2)n1 [TCMDC-125457]	95.1
O=C(Nc1cccc(-c2nn3ccccc3c2-c2ccnc(Nc3ccc(-c4cc[nH]n4)cc3)n2)c1)c1c(F)cccc1F [TCMDC-135915]	-3.577
